This is part of a sample that, as a whole, favours compounds with a hit. Of some 83,000 tested, about 20% had one in any assay.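 Negative percent growth values reflect cell death: -40 means 40% of the cells present at the start died, and -100 means all died.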 A number with no mark means an inactive call. Active and inactive are the calls of the source. The calls were made as follows: active = growth percent below 10; inactive = the rest.
Assays:
Experiment in all cases: NCI-60 one-dose screen, 48 h (100 = growth as untreated, 0 = no growth, -100 = all killed)
Details in all cases: 10 µM unless noted
NCI-H23 lung = test system: NCI-H23 lung
NCI-H226 lung = test system: NCI-H226 lung
NCI-H322M lung = test system: NCI-H322M lung
HOP-62 NSCLC = test system: HOP-62 NSCLC
NCI-H460 lung = test system: NCI-H460 lung
HOP-92 NSCLC = test system: HOP-92 NSCLC
NCI-H522 lung = test system: NCI-H522 lung
A549/ATCC NSCLC = test system: A549/ATCC NSCLC
786-0 renal = test system: 786-0 renal
COLO 205 colon = test system: COLO 205 colon
DU-145 prostate = test system: DU-145 prostate
K-562 leukemia = test system: K-562 leukemia
MALME-3M melanoma = test system: MALME-3M melanoma
MDA-MB-231 breast = test system: MDA-MB-231 breast
SF-268 CNS = test system: SF-268 CNS
SF-295 CNS = test system: SF-295 CNS
SF-539 CNS = test system: SF-539 CNS
UACC-257 melanoma = test system: UACC-257 melanoma
M14 melanoma = test system: M14 melanoma

| Structure (SMILES) | growth (NCI-H23 lung) | growth (NCI-H226 lung) | growth (NCI-H322M lung) | growth (HOP-62 NSCLC) | growth (NCI-H460 lung) | growth (HOP-92 NSCLC) | growth (NCI-H522 lung) | growth (A549/ATCC NSCLC) | growth (786-0 renal) | growth (COLO 205 colon) | growth (DU-145 prostate) | growth (K-562 leukemia) | growth (MALME-3M melanoma) | growth (MDA-MB-231 breast) | growth (SF-268 CNS) | growth (SF-295 CNS) | growth (SF-539 CNS) | growth (UACC-257 melanoma) | growth (M14 melanoma) |
| --- | --- | --- | --- | --- | --- | --- | --- | --- | --- | --- | --- | --- | --- | --- | --- | --- | --- | --- | --- |
| CN1C(=O)C23CC4(C56CC78SSC(CO)(C(=O)N7C5Nc5ccccc56)N(C)C8=O)c5ccccc5NC4N2C(=O)C1(CO)SS3 (centres undefined) | -72.9% (active) | -100% (active) | -94.5% (active) | -86.4% (active) | -89.4% (active) | -99% (active) | -85.9% (active) | -88.5% (active) | -97.4% (active) | -87.8% (active) | -100% (active) | -30.3% (active) | -76.7% (active) | -94.1% (active) | -97.8% (active) | -93.8% (active) | -86.4% (active) | -94.9% (active) | -83.3% (active) |
| O=C(NCCN1CC1)C(=O)NCCN1CC1 | 90.5% | 87.4% | 102% | 84.5% | 58% | 103% | 62.7% | 75.3% | 98.3% | 88.7% | 90.2% | 87.9% | 103% | 99.3% | 77.8% | 51% | 101% | 85.1% | 92.9% |
| COC(=O)[C@@H](C)C[C@H](Cc1cn(C)c2ccccc12)NC(=O)c1csc([C@@H](C[C@H](C(C)C)N(C)C(=O)[C@@H](NC(=O)[C@H]2CCCCN2C)C(C)C)OC(C)=O)n1 | 31.9% | 18% | 37.8% | 7.44% (active) | 7.12% (active) | 25.7% | -7.69% (active) | 15.3% | 6.49% (active) | -58.9% (active) | 12.4% | 6.65% (active) | 50.4% | 5.09% (active) | 16.6% | -0.0499% (active) | -8.57% (active) |  | -10.2% (active) |
| COC(=O)[C@@H](C)C[C@H](Cc1ccc(F)cc1)NC(=O)c1csc([C@@H](C[C@H](C(C)C)N(C)C(=O)[C@@H](NC(=O)[C@H]2CCCCN2C)C(C)C)OC(C)=O)n1 | 35.2% | 27.3% | 38% | 6.77% (active) | 6.06% (active) | 26.7% | -13.9% (active) | 16.6% | 13.2% | -68.8% (active) | 13.5% | 8.92% (active) | 47% | 4.87% (active) | 27% | 8.69% (active) | -6.38% (active) |  | -5.96% (active) |
| CC1(C)N=C(N)N=C(N)N1c1cccc(CCCCc2ccc(Cl)c(S(=O)(=O)F)c2)c1 | 28.4% | 57.1% | 54.9% | 33.6% | 21.4% | 41.3% | -9.62% (active) | 10.6% | 5.96% (active) | 72.7% | 47.5% | 16.4% | 56% | 69.8% | 35.9% | 39% | 19.9% | 33.6% | 39% |
| O=P1(NCCCl)OCCCN1CCCl (centres undefined) | 107% | 109% | 106% | 108% | 109% | 97.4% | 99.5% | 121% | 93.5% | 112% | 110% | 95.8% | 120% | 120% | 109% | 99.2% | 98.3% | 116% | 106% |
| COC(=O)[C@@H](C)C[C@H](Cc1ccccc1)NC(=O)c1csc(CC[C@H](C(C)C)N(C)C(=O)[C@@H](NC(=O)[C@H]2CCCCN2C)C(C)C)n1 | 32.4% | 50.2% | 44.4% | 21.7% | 6.76% (active) | 52.8% | -12.9% (active) | 19% | 10.9% | -38.9% (active) | 10.8% | 6.9% (active) | 61.2% | 14.2% | 27% | -6.82% (active) | -9.08% (active) |  | -13.3% (active) |
| CC(=O)/C=C/c1ccc2c(c1)OCO2 | 95.4% | 95.2% | 104% | 102% | 107% | 89% | 84.7% | 95.2% | 99% | 107% | 104% | 106% | 92% | 95.1% | 106% | 94.1% | 102% | 91.7% | 100% |

Reference: PubChem BioAssay (NCI)
